High-throughput results deposited in PubChem BioAssay by Sanford-Burnham Center for Chemical Genomics.
Most compounds without a hit are left out; they make up all but 31% or so of the library.
CYP2C9 inhib: human CYP2C9 inhibition. CYP2C9 Supersomes, luciferin-H conversion, luminescence. inhibition, % at 5 µM. actives 20% (n = 96,000). AID 777. P11712;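 active means blocking of liver enzyme CYP2C9 beyond about 50% at 5 µM, limit read from the data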
CYP2C9 act: activators of human CYP2C9. AID 1024. recombinant CYP2C9, luciferin-H conversion, luminescence; hits give high values; factor 1 = untreated enzyme, 0 = blocked. activation factor at 5 µM. actives 1.4% (n = 96,000);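 active means activation factor of 2 or more for CYP2C9 at a 5 µM dose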;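 further: 0 = sulfaphenazole-blocked wells and 1 = vehicle-only wells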
CYP2C19 inhib: human CYP2C19 inhibition. actives 21% (n = 96,000). inhibition, % at 5 µM. CYP2C19 Supersomes, luciferin-H EGE luminescence, 30 min;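 active means CYP2C19 inhibition above a set limit at 5 µM in the primary screen, cut at about 50% in these data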;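 further: plate controls were negative control wells for no effect and 2.5 mM tranylcypromine positive control for full effect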
Target sequence (P33261 whole entry, looked up): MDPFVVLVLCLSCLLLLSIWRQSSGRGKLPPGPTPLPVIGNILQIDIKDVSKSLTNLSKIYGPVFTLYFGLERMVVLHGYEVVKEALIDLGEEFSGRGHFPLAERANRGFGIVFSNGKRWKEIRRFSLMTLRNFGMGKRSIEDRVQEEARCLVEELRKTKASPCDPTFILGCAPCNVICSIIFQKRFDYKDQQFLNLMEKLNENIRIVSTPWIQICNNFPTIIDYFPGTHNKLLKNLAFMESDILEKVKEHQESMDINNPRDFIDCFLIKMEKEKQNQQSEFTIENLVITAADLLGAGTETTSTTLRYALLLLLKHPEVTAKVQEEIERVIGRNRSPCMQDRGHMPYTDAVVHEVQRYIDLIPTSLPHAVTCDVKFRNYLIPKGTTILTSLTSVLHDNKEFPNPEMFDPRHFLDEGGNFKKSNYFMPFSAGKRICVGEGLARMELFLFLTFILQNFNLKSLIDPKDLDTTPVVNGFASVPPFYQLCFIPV
CYP2C19 activ: activators of human cytochrome P450 2C19 | P33261 | recombinant CYP2C19, luciferin-H EGE luminescence; hits give high values; 0 = fully inhibited enzyme, 1 = untreated enzyme | activation factor at 5 µM | 96,000 tested, under 10 active | AID 1025;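 active means activation factor of at least 2 at 5 µM in the primary screen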;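 further: 0 = wells with 2.5 mM tranylcypromine and 1 = vehicle-only wells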
An asterisk follows results filed as active.

SMILES	CYP2C9 inhib	CYP2C9 act	CYP2C19 inhib	CYP2C19 activ
Cc1cc(=O)[nH]c(SCC(=O)c2ccc(C(C)C)cc2)n1	12	0.9	34	0.7
CCn1c(Cc2ccccc2)nnc1SCC(=O)Nc1nnc(-c2ccccc2)s1	30	0.7	48	0.5
Cc1ccnc(N(C(=O)c2cccs2)C(=O)c2cccs2)c1	8	0.9	10	0.9
CC(C)NC(=O)c1ccccc1-c1nc(-c2ccccc2Cl)no1	79*	0.2	17	0.8
CCCN(CCC)C(=O)Cn1c(=O)n(CCCCC(=O)NCc2ccco2)c(=O)c2ccccc21	69*	0.3	30	0.7
COC(=O)C1=C(C)N=C2SC(C)C(=O)N2C1c1cccs1 (stereo not drawn)	11	0.9	30	0.7
Cc1ccc(-c2nn(-c3ccccc3)cc2/C=N/NS(=O)(=O)c2ccccc2)cc1	66*	0.3	27	0.7
O=C(O/N=C/c1cccc([N+](=O)[O-])c1)C1CC1	-2	1	44	0.6
O=C(CC1Sc2ncnn2C1=O)Nc1ccccc1 (stereo not drawn)	-12	1.1	-7	1.1
O=C(c1ccc(COc2ccccc2Cl)o1)N1CCCC1	46	0.5	30	0.7
O=C(CCc1nc(-c2ccccc2)no1)NCc1cccnc1	51*	0.5	2	1
Cc1nc(N2CCN(Cc3ccccc3)CC2)nc2c1C(=O)CC(C)C2 (stereo not drawn)	77*	0.2	61*	0.4
O=C(CCc1nc2cccnc2n1Cc1ccccc1)NCCc1ccc(Cl)cc1	69*	0.3	71*	0.3
COc1ccccc1NC(=O)c1nnn(Cc2ccccc2)c1NC(C)=O	18	0.8	18	0.8
CC(=O)Nc1c(C(=O)N2CCOCC2)cnn1-c1ccc(C)c(C)c1	-4	1	9	0.9
CC/C(=N\NC(=O)c1ccc(-c2ccccc2)cc1)C12CC3CC(CC(C3)C1)C2	39	0.6	67*	0.3
CCOc1cc(S(=O)(=O)NCc2ccccn2)c(C)cc1C	19	0.8	59*	0.4
O=C(Cn1cnc2ccccc2c1=O)NCCC(=O)N1CCN(c2ccccc2)CC1	31	0.7	-3	1
CCN1CCN(C(c2ccc(OC)cc2)C(O)C(=O)c2c[nH]c3ccccc23)CC1 (stereo not drawn)	-5	1	14	0.9
Cc1occc1-c1nnc(SCC(=O)Nc2ccccc2-c2ccccc2)n1C	76*	0.2	76*	0.2
COc1ccc(OC)c(NC(=O)CNC(=O)c2cccs2)c1	19	0.8	54*	0.5
CCc1nc(N2CCCC2)c(C#N)c2c1CCCC2	-27	1.3	24	0.8
Cc1noc(C)c1CSc1nnc(-c2ccccc2)n1N	16	0.8	65*	0.4
COc1ccc(C(=O)O/N=C/c2c(C(F)(F)F)nn(C)c2SCc2ccccc2Cl)cc1	30	0.7	17	0.8
CCc1cccc(NC(=O)C2CCN(S(=O)(=O)c3cccs3)CC2)c1	-4	1	31	0.7
SMILES	CYP2C9 inhib	CYP2C9 act	CYP2C19 inhib	CYP2C19 activ
CCOc1ccccc1CNS(=O)(=O)c1ccc2[nH]c(=O)sc2c1	3	1	96*	0
O=C(c1ccco1)N1CCN(C(=O)C(Sc2ccccc2)c2ccccc2)CC1 (stereo not drawn)	83*	0.2	78*	0.2
Cc1nc2ccc(S(=O)(=O)NCC(=O)N3CCCC(C)C3)cc2s1 (stereo not drawn)	-2	1	30	0.7
COc1ccc(CCN2C(=O)CC(Sc3ncccc3C(=O)O)C2=O)cc1OC (stereo not drawn)	-7	1.1	-11	1.1
COc1ccc(S(=O)(=O)N2CCC(C(=O)Nc3ccc4c(c3)OCCO4)CC2)cc1OC	32	0.7	-5	1.1
COc1ccc(N2CCN(Cc3cc(=O)oc4cc5c(cc34)CCCC5)CC2)cc1	18	0.8	22	0.8
CCOC(=O)N1CCN(S(=O)(=O)c2cccc3ccc(C)nc23)CC1	-69	1.7	66*	0.3
COc1ccc2cc(CCNC(=O)C3CC3)c(=O)[nH]c2c1	7	0.9	4	1
CC(C)Oc1ccc2ccccc2c1C=O	21	0.8	21	0.8
COc1cc(C(Nc2ccc3c(c2)OCO3)C(=O)NC2CCCCC2)cc(OC)c1OC (stereo not drawn)	28	0.7	74*	0.3
CC(C)(C)OC(=O)NC(CCCCNC=O)C(=O)O (stereo not drawn)	-5	1	-2	1
COCCN1C(=O)C(CC(=O)Nc2ccc(C(C)=O)cc2)SC1=Nc1ccccc1 (stereo not drawn)	72*	0.3	54*	0.5
COc1oc(-c2ccccc2)nc1C(F)(F)F	-12	1.1	-12	1.1
COc1cc(CNCCO)ccc1OC1CCCC1	-5	1	1	1
CCOC(=O)Nc1ccc2c(c1)N(C(=O)CN1CCN(C)CC1)c1ccccc1S2	22	0.8	58*	0.4
Cc1nc(NS(=O)(=O)c2ccc(Br)cc2)c2c3c(sc2n1)CCC3	97*	0	76*	0.2
COc1cccc(NS(=O)(=O)c2c(C)n(C)c(=O)n(C)c2=O)c1	0	1	15	0.8
Cc1nc2sccn2c1-c1csc(NCc2ccccc2)n1	62*	0.4	90*	0.1
Cc1cc(NS(=O)(=O)c2ccc(NC(=O)COc3ccc(Cl)cc3)cc2)no1	11	0.9	-10	1.1
CC(C)c1ccccc1OCCNS(C)(=O)=O	-16	1.2	51*	0.5
O=C(Cc1coc(-c2ccc(F)cc2)n1)Nc1ccccc1	61*	0.4	86*	0.1
COc1ccc(S(=O)(=O)Cc2ccc(C(=O)N3CCN(c4ccc(Cl)cc4)CC3)o2)cc1	82*	0.2	42	0.6
CC1=C(C(=O)NC2CCC(C)CC2)C2(CCC(C)CC2)OC1=O (stereo not drawn)	35	0.7	30	0.7
COc1ccccc1OCC(=O)Nc1ccc(S(=O)(=O)N2CCCCCC2)cc1	80*	0.2	86*	0.1
COCc1nnc(NC(=O)c2ccc(S(=O)(=O)N(C)c3ccccc3)cc2)o1	77*	0.2	5	0.9
CC(C)C[C@H](NC(=O)Nc1ccccc1F)C(=O)O	4	1	2	1
Cc1cc(=O)n2nc(-c3ccc(C(F)(F)F)cc3)sc2n1	-15	1.1	-27	1.3
O=C(COc1ccccc1)Nc1cccc2nsnc12	22	0.8	53*	0.5
CCCn1nc(NC(=O)c2ccncc2)c2cc3ccccc3nc21	95*	0.1	93*	0.1
